Data reported in PMC4336329 (PLoS ONE, 2015).
The campaign covered roughly 310,000 compounds. About 14,000 (4.5%) showed an effect of 50% or more. Effects have a minus sign here. For the sample, strong results were picked, then their nearest neighbours and some compounds at random.

These molecules were tested against human ether-à-go-go-related gene (hERG) potassium channel (human, UniProt Q12809) (assay: primary screen, population patch clamp on CHO cells stably expressing hERG; higher = less effect of the substance).
Chain of human ether-à-go-go-related gene (hERG) potassium channel (Q12809 whole entry, looked up): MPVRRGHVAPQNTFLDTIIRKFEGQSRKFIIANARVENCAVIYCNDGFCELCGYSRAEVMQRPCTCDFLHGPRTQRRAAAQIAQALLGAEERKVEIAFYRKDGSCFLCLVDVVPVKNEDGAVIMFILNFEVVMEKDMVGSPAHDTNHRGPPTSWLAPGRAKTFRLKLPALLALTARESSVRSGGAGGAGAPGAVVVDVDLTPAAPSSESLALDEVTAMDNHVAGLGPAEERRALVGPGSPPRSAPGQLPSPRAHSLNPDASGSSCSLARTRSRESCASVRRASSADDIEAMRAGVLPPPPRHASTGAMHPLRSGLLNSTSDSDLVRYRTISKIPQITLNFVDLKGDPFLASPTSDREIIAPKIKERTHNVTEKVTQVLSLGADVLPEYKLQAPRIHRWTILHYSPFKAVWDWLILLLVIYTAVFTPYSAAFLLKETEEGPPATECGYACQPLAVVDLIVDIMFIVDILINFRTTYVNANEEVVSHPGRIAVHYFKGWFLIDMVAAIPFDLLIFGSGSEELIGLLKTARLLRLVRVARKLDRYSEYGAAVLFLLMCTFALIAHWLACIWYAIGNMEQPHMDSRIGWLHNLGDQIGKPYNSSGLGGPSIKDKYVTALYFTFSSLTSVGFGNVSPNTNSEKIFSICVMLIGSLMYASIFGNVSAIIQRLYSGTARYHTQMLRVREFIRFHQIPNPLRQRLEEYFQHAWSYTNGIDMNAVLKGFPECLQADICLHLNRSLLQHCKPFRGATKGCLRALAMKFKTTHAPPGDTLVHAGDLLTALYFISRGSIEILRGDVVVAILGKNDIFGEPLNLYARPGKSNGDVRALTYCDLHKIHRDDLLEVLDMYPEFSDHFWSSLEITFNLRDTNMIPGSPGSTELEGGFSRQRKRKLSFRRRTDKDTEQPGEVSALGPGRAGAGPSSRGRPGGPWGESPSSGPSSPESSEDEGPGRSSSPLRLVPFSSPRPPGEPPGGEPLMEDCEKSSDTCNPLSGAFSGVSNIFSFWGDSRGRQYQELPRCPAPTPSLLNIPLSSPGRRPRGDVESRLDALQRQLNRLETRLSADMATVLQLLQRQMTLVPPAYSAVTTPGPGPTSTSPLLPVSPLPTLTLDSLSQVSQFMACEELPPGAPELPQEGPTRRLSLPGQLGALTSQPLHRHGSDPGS
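Note: peak tail current of the secondary pulse compared with the same well before compound.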

Row | SMILES | hERG current change (%, negative = inhibition) at 10uM [%]
1 | O=c1cc(N2CCN(c3ccccc3)CC2)[nH]c(=O)n1Cc1ccc(F)cc1 | -25.9
2 | CSc1ccc(C2NC(=O)c3c(sc4c3CCN(C)C4)N2)cc1 (stereo not drawn) | -60.6
3 | COc1ccc(N=C2SC(CC(=O)Nc3ccccc3)C(=O)N2CCN2CCOCC2)cc1 (stereo not drawn) | -23.1
4 | O=C(NCCCN1CCCC1=O)[C@H](CSCc1ccccc1)N1Cc2ccccc2C1=O | 1.78
5 | CN(CC(=O)Nc1cccc(F)c1)C(=O)CCNC(=O)c1ccco1 | 16.7
6 | CCN(C(=O)CSc1nc2ccccc2c(=O)n1C(C)COC)C1CCS(=O)(=O)C1 (stereo not drawn) | -22.8
7 | CCCCC[C@H]1CN(Cc2ccc(OC)cc2)C(=O)[C@@H]1CC(=O)NCc1ccccc1 | -38.6
8 | C=CCOc1ccccc1CN1CCC(Oc2ccc(C(=O)N3CCCCC3)cc2)CC1 | -57.6
9 | CCOc1ccc(CNc2ccc(S(N)(=O)=O)cc2)cc1 | -6.78
10 | Cc1cc(C)cc(N(CC(=O)NCc2cccnc2)S(C)(=O)=O)c1 | -1.95
11 | CCCC(=O)N1CCN(c2ccc(NC(=O)c3ccc(Br)o3)cc2)CC1 | -8.1
12 | CCNc1nc(NCC)nc(N(C#N)CCOc2ccccc2)n1 | -55.1
13 | O=C(CSc1nccc(=O)[nH]1)N1N=C2/C(=C/c3ccco3)CCCC2C1c1ccco1 (stereo not drawn) | 17.4
14 | Cl.c1ccc(SCCN2CCN(c3ccccc3)CC2)cc1 | -10.9
15 | CCOC(=O)/C=c1\s/c(=C\c2ccc(C(=O)OC)cc2)c(=O)n1CC(=O)Nc1ccccc1.Cl | 19.5
16 | CC(NC(=O)C(=O)N1CCOCC1)C(c1cccs1)N1CCN(c2ccccc2)CC1 (stereo not drawn) | 8.31
17 | C=CCOC(=O)C(C#N)c1nc2ccccc2nc1N1CCN(Cc2ccccc2)CC1 (stereo not drawn) | -62.1
18 | CCN1CCN(c2nc3ccccc3nc2C(C#N)C(=O)OCc2ccccc2)CC1 (stereo not drawn) | -73.7
19 | Cc1ccc(N/C(N)=N/c2nc(CSc3nnc(C)s3)cc(=O)[nH]2)c(C)c1 | -8.86
20 | CCN(CC(=O)Nc1c(F)cccc1F)C(=O)CCN1C(=O)c2cccc([N+](=O)[O-])c2C1=O | 16.2
21 | NC(=O)c1ccccc1OCC(=O)N1CCCc2ccccc21 | 14.5

Row | SMILES | hERG current change (%, negative = inhibition) at 10uM [%]
22 | CCN(CC)CCCN=Cc1c(O)n(-c2ccc(C)cc2)c(=O)c2ccccc12 | -5.54
23 | CCN(CC)c1ncnc2sc(C(=O)N3CCN(c4ccccc4)CC3)c(C)c12 | -50.2
24 | O=C(C1=C[C@@H](C2CCCCC2)C[C@@H](OCCCCO)O1)N1CCN(Cc2ccc3c(c2)OCO3)CC1 | -45.1
25 | CC(CNC(=O)Cn1ccc2cc(S(=O)(=O)N3CCCC3)ccc21)c1ccccc1 (stereo not drawn) | -9.17
26 | Cc1cccc(-c2cc3nc4c(c(N5CCC6(CC5)OCCO6)n3n2)CCCC4)c1 | 10.2
27 | Cl.O=C(CN1CCCC1)NCc1ccccc1 | 15.6
28 | Cc1ccc2[nH]c3c(Cl)ncnc3c2c1 | 5.18
29 | CCOC(=O)C1CCCN(CCC(C)c2ccccc2)C1 (stereo not drawn) | -36.5
30 | CCOCCCNS(=O)(=O)c1ccc(NC(=O)N2c3ccccc3Sc3ccccc32)cc1 | 3.13
31 | O=C(Cn1ncc(N2CCCC2)c(Cl)c1=O)c1ccc(Cl)cc1 | -21.2
32 | COc1cc(-c2cc(C(=O)Nc3ccc(S(N)(=O)=O)cc3)c3ccccc3n2)cc(OC)c1OC | 29.2
33 | c1ccc(CN2CCCC3(CCCN(Cc4nc(COc5ccccc5)no4)C3)C2)cc1 (stereo not drawn) | -69.3
34 | COc1ccc(CNC(=O)[C@]2(C)CCC[C@@]3(C)C4CC[C@@]5(C)C[C@]4(CCC32)CC5=O)cc1 (stereo partly drawn) | 10.2
35 | CCOC(=O)C1(CCOc2ccccc2)CCN(Cc2ccccc2OC)CC1 | -71.4
36 | Cc1c(Cl)cccc1NC(=S)NCCc1ccccn1 | 9.25
37 | COCCCn1c(SCC(=O)Nc2nnc(C)s2)nnc1-c1ccoc1C | 4.33
38 | Cc1ccc(S(=O)(=O)N2CCC(C(=O)N3CCC[C@H]3C(=O)NCC(C)C)CC2)cc1 | 13.8
39 | CSc1cccc(NC(=O)OC2CCCCCCCCCCC2)c1 | 7.83
40 | Cc1ccc(C)c(CSC2=NCCN2C(=O)Cc2ccc([N+](=O)[O-])cc2)c1 | -4.06
41 | CNC(=O)CC1C(=O)N(c2ccc(F)cc2)C(=S)N1NC(=O)c1ccc(Br)cc1 (stereo not drawn) | 2.82
42 | Cc1ccc(/C=C/c2nnc(-c3ccc(C)cc3)o2)cc1 | 11.3

Row | SMILES | hERG current change (%, negative = inhibition) at 10uM [%]
43 | Cn1c(=O)[nH]c(=O)c2c1nc(SCCN1CCCCC1)n2CCCc1ccccc1 | -69
44 | COc1ccccc1CCC(=O)Nc1nc2ccccc2[nH]1 | 15.7
45 | Cn1nnnc1SCCNCc1ccccc1OCc1ccccc1 | -9.36
46 | CC(C)c1nc(SCC(=O)N2CCCC2)c2c(=O)n(C)c(=O)n(C)c2n1 | -21.8
47 | CCOc1cccc(CNCCc2c(C)[nH]c3ccc(OC(F)(F)F)cc23)c1O.O=C(O)C(=O)O | -51.9
48 | COc1ccc(N2CCN(c3nc(=S)n(-c4ccccc4)c(C)c3C(C)=O)CC2)cc1 | -9.97
49 | COc1cc(-c2[nH]ncc2CN2CCSCC2)cc(OC)c1OC | -9.26
50 | CNCCc1ccccn1.Cl | 7.88
51 | CCOc1ccc(OCCOc2cccc(C(F)(F)F)c2)cc1 | 9.77
52 | Cc1c(NC(=O)COC(=O)/C=C/c2cccc(Br)c2)c(=O)n(-c2ccccc2)n1C | -15.8
53 | CCC1=Nc2cc(C(=O)NCc3ccco3)ccc2Sc2ccc(C)cc21 | -0.612
54 | Cc1ccc(Sc2c(C)nn(C(=O)C3CC3)c2C)cc1 | 11.6
55 | O=C(CSc1nc2c(c(=O)n1-c1ccccc1)SCC2)N1CCN(c2ccccc2)CC1 | -76.5
56 | CCCOc1ccc(C(=O)N2CCCc3ccccc32)cc1 | -26
57 | Cc1ccc(N2CC(C(=O)OCC(=O)c3ccc[nH]3)CC2=O)cc1 (stereo not drawn) | -24.2
58 | CN1CCN(CCNC(=O)Nc2ccc([N+](=O)[O-])cc2)CC1 | -25.7
59 | CCN1CCC(N2CCN(c3ccccc3OC)CC2)CC1 | 11.7
60 | COc1ccc(S(=O)(=O)N2CCC(C(=O)c3ccc4c(c3)OCCO4)CC2)cc1 | -6.76
61 | c1ccc(-c2nc(-n3ccnc3)nc(-n3ccnc3)n2)cc1 | -69.4
62 | O=C(CN(c1ccccc1)S(=O)(=O)c1ccccc1)N1CCOCC1 | 4.9
63 | Cc1cc(C)cc(C(=O)N(C)C2CCCN(Cc3ccccc3F)C2)c1 (stereo not drawn) | -13

Row | SMILES | hERG current change (%, negative = inhibition) at 10uM [%]
64 | O=C(CCN1CCOCC1)Nc1ccc(Br)cc1C(=O)c1ccccc1 | -19.6
65 | CC(=O)Nc1ccc(S(=O)(=O)N2CCN(c3nc(C)cc(C)n3)CC2)cc1 | 5.68
66 | CSc1ccccc1C(=O)C1CCCN(C(=O)c2cc(C(C)C)no2)C1 (stereo not drawn) | -69.6
67 | COc1ccc(S(=O)(=O)NC(C)C(=O)O)cc1 (stereo not drawn) | 1.62
68 | Cc1ccc(-n2cc(CNCCc3ncc(C)[nH]3)c(-c3ccc(F)cc3)n2)cc1 | -47.4
69 | O=C(COc1ccc(Br)cc1)Nc1ccc([N+](=O)[O-])cn1 | -19.7
70 | CN1CCC(O)(c2ccc(Cl)cc2)C(C(=O)c2ccc(Cl)cc2)C1 (stereo not drawn) | -67.7
71 | CCc1c(C)[nH]c2nc3ccccc3n2c1=O | 4.86
72 | Cc1nc2ccc(Br)cn2c1C(=O)N/N=C\c1ccccc1[N+](=O)[O-] | 27.6
73 | CN1CCN(S(=O)(=O)c2ccc(CNC(=O)c3ccccc3)s2)CC1 | 23.1
74 | COc1ccc(CN2CCNCC2)cc1.Cl | 21.6
75 | COc1cc(C(=O)NC(=S)NCc2ccco2)cc(OC)c1OC | 1.74
76 | O=C(c1ccc(-c2cccc(C(F)(F)F)c2)o1)N1CCN(c2ccccc2O)CC1 | 17.1
77 | COC(=O)c1c(C)[nH]c(C(=O)COc2ccc3ccc(=O)oc3c2)c1C | 11.5
78 | COc1ccccc1C(=O)NC(=S)Nc1ccc(N2CCOCC2)c(Cl)c1 | 13.1
79 | NC(=O)CCC(=O)N1CCCC(C(=O)c2ccc(C(F)(F)F)cc2)C1 (stereo not drawn) | 1
80 | COc1cccc(Nc2nnc(Cc3cccnc3)c3ccccc23)c1 | -75.8
81 | Cc1cc(N/N=C2\CC(C)CC(C)(C)C2)nc2ccccc12 (stereo not drawn) | -7.04
